What was measured:
Test in all cases: PBM binding z-score (relative to random genomic background probes); higher = stronger binding; sequences stand for … in GC…GCGATTGACAGCGTAGAATGAAGG
[1] = system: RARb homodimer (NR concentration 270 nM)
Outline: (§1)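 On custom Agilent 4×180K arrays, double-stranded probes with 34-nt variable regions carried direct-repeat seeds, single-nucleotide variants, half-site ablations or random human genomic background. Ligand-free nuclear receptor dimers were applied for 1 h, and binding was read with antibodies against each partner (one per run). Binding z-scores come from regression-normalized fluorescence, with the random background probes as reference.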

[2] = system: RARg:RXRa (NR concentration 270 nM, RXRa partner concentration 90 nM)
Outline: as §1

[3] = system: RARg homodimer (NR concentration 270 nM)
Outline: as §1

[4] = system: RXRa DBDmut IVT, anti-RXR (DBD mutation: RXRa K156A/R161A, NR concentration 90 nM)
Outline: as §1

[5] = system: RXRa homodimer (NR concentration 180 nM)
Outline: as §1

[6] = system: THRa:RXRa (NR concentration 90 nM, RXRa partner concentration 90 nM)
Outline: as §1

[7] = system: THRa homodimer (NR concentration 90 nM)
Outline: as §1

[8] = system: VDR homodimer (NR concentration 270 nM)
Outline: as §1

CAAACTAGGTCACGGGAAGGTCAAAGTCCGCATG
PBM binding z-score [1]: 5.63
PBM binding z-score [2]: 8.25
PBM binding z-score [3]: 7.46
PBM binding z-score [4]: 2.31
PBM binding z-score [5]: 6.72
PBM binding z-score [6]: 4.73
PBM binding z-score [7]: 3.09
PBM binding z-score [8]: 3.1

CCTGCTAGGTTAATGGTCAGCTAAAGCAGCTCGC
PBM binding z-score [1]: 0.863
PBM binding z-score [2]: 0.422
PBM binding z-score [3]: 0.563
PBM binding z-score [4]: 0.452
PBM binding z-score [5]: 0.173
PBM binding z-score [6]: 0.215
PBM binding z-score [7]: -0.284
PBM binding z-score [8]: -0.175

ACTATTAGTTGAGACGCGGGCAACCGATAGGTTG
PBM binding z-score [1]: -0.0528
PBM binding z-score [2]: 0.00918
PBM binding z-score [3]: 0.268
PBM binding z-score [4]: 0.153
PBM binding z-score [5]: -0.256
PBM binding z-score [6]: -0.0691
PBM binding z-score [7]: -0.769
PBM binding z-score [8]: 0.135

GCATATAGGTAATACAGGGTGAAAGTCCGATTGT
PBM binding z-score [1]: 0.685
PBM binding z-score [2]: 0.386
PBM binding z-score [3]: 0.492
PBM binding z-score [4]: 0.439
PBM binding z-score [5]: 0.917
PBM binding z-score [6]: 3.38
PBM binding z-score [7]: 0.41
PBM binding z-score [8]: 0.239

ACTTACGGGTCAACGAGGTTTTAGCACGCGTATA
PBM binding z-score [1]: 3.37
PBM binding z-score [2]: 5.26
PBM binding z-score [3]: 4.9
PBM binding z-score [4]: 2.16
PBM binding z-score [5]: 5.5
PBM binding z-score [6]: 3.46
PBM binding z-score [7]: 0.678
PBM binding z-score [8]: 1.84

TCTGCTAGGTCAACTATGGTCAGCTAATCTGCTA
PBM binding z-score [1]: 3.57
PBM binding z-score [2]: 4.26
PBM binding z-score [3]: 5.22
PBM binding z-score [4]: 1.45
PBM binding z-score [5]: 3.13
PBM binding z-score [6]: 3.87
PBM binding z-score [7]: 0.915
PBM binding z-score [8]: 0.149

GGAACGAGGGCCAGTTGATAGCAGAGTTTGATGG
PBM binding z-score [1]: 0.014
PBM binding z-score [2]: -0.18
PBM binding z-score [3]: 0.0481
PBM binding z-score [4]: -0.0614
PBM binding z-score [5]: 0.143
PBM binding z-score [6]: -0.74
PBM binding z-score [7]: -0.812
PBM binding z-score [8]: -0.327

TCGAGTAGGTTAGAGGCATTCAGAATGGCGTCGA
PBM binding z-score [1]: -0.851
PBM binding z-score [2]: -0.25
PBM binding z-score [3]: -0.164
PBM binding z-score [4]: -0.37
PBM binding z-score [5]: 0.0736
PBM binding z-score [6]: -1.08
PBM binding z-score [7]: -1.15
PBM binding z-score [8]: -0.449

ATATGTAGGTTAAGGGTCATTAAGGTTGGTTCGC
PBM binding z-score [1]: 4.07
PBM binding z-score [2]: 4.66
PBM binding z-score [3]: 3.54
PBM binding z-score [4]: 1.78
PBM binding z-score [5]: 5.92
PBM binding z-score [6]: 3.48
PBM binding z-score [7]: 1.58
PBM binding z-score [8]: 3.96

CCGACTGGGGCAAAGGTAACCATACTCAGTACGA
PBM binding z-score [1]: 0.873
PBM binding z-score [2]: 1.28
PBM binding z-score [3]: 0.824
PBM binding z-score [4]: -0.208
PBM binding z-score [5]: 1.19
PBM binding z-score [6]: 0.563
PBM binding z-score [7]: -0.249
PBM binding z-score [8]: -0.353

CTTAGCAGGCCAATCTGGGTCACTCAAGGCTTGA
PBM binding z-score [1]: 2.2
PBM binding z-score [2]: 0.952
PBM binding z-score [3]: 1.3
PBM binding z-score [4]: 0.294
PBM binding z-score [5]: 0.782
PBM binding z-score [6]: 3.77
PBM binding z-score [7]: 0.497
PBM binding z-score [8]: -0.119

GGAACGAGGGCAAAGTTGATACCATCTGTCGACG
PBM binding z-score [1]: 1.63
PBM binding z-score [2]: 2.14
PBM binding z-score [3]: 2.02
PBM binding z-score [4]: 2.79
PBM binding z-score [5]: 2.18
PBM binding z-score [6]: 1.47
PBM binding z-score [7]: 0.0828
PBM binding z-score [8]: 2.09

TTACCAAGGTGAAAGGTCGCTGATGCACGCCTTG
PBM binding z-score [1]: 2.77
PBM binding z-score [2]: 4.17
PBM binding z-score [3]: 2.3
PBM binding z-score [4]: 0.982
PBM binding z-score [5]: 5.52
PBM binding z-score [6]: 3.19
PBM binding z-score [7]: 0.725
PBM binding z-score [8]: 0.555

CAAACTAGGTCAAGAGGTCAGAGTCCGCTTCCCG
PBM binding z-score [1]: 5.42
PBM binding z-score [2]: 7.29
PBM binding z-score [3]: 7.22
PBM binding z-score [4]: 2.53
PBM binding z-score [5]: 6.9
PBM binding z-score [6]: 3.88
PBM binding z-score [7]: 2.15
PBM binding z-score [8]: 3.34

CGAACTAGGTCGTTGACAGGACAGTGAATAGTAA
PBM binding z-score [1]: 0.711
PBM binding z-score [2]: 1.6
PBM binding z-score [3]: 1.2
PBM binding z-score [4]: 1.18
PBM binding z-score [5]: 0.488
PBM binding z-score [6]: 1.33
PBM binding z-score [7]: 0.0428
PBM binding z-score [8]: 0.716

TCTAATAGTTGAAGGGCAACCGACGAGTCCGTTT
PBM binding z-score [1]: 1.24
PBM binding z-score [2]: 0.639
PBM binding z-score [3]: 0.887
PBM binding z-score [4]: 1.7
PBM binding z-score [5]: 0.869
PBM binding z-score [6]: 0.0071
PBM binding z-score [7]: -0.423
PBM binding z-score [8]: 1.41

CTCGAAAGGCCGGTTGAGGTGAGTATACGGATAA
PBM binding z-score [1]: 0.451
PBM binding z-score [2]: 0.273
PBM binding z-score [3]: 0.383
PBM binding z-score [4]: -0.239
PBM binding z-score [5]: -0.037
PBM binding z-score [6]: 3.54
PBM binding z-score [7]: 0.438
PBM binding z-score [8]: -0.821

AGAATGTGGTTATTAAGATCAGGGAATTGCGGTC
PBM binding z-score [1]: 0.199
PBM binding z-score [2]: -0.113
PBM binding z-score [3]: 0.223
PBM binding z-score [4]: -0.0893
PBM binding z-score [5]: 0.0791
PBM binding z-score [6]: 0.147
PBM binding z-score [7]: 0.17
PBM binding z-score [8]: 0.201

ATACCAAGGTGATCGTGAGGTCGTTGATACTAAC
PBM binding z-score [1]: 1.73
PBM binding z-score [2]: 2.06
PBM binding z-score [3]: 1.03
PBM binding z-score [4]: 0.728
PBM binding z-score [5]: 1.38
PBM binding z-score [6]: 3.4
PBM binding z-score [7]: 2.63
PBM binding z-score [8]: 2.83

GCTAGCAGGCCATTTGGCTCACTCAATGACGGGC
PBM binding z-score [1]: -1.05
PBM binding z-score [2]: -0.42
PBM binding z-score [3]: -0.0728
PBM binding z-score [4]: 0.0311
PBM binding z-score [5]: -0.355
PBM binding z-score [6]: -1.69
PBM binding z-score [7]: -1.04
PBM binding z-score [8]: -0.733

TCTTGTAGACCAACAGGAGGTTAAGAAAGATCGA
PBM binding z-score [1]: 0.694
PBM binding z-score [2]: 0.411
PBM binding z-score [3]: 0.151
PBM binding z-score [4]: 0.322
PBM binding z-score [5]: 0.799
PBM binding z-score [6]: 0.789
PBM binding z-score [7]: -0.614
PBM binding z-score [8]: -0.388

TCGTATAGGTAAACAGGTGAAAGTCCGTAAGTTA
PBM binding z-score [1]: 1.14
PBM binding z-score [2]: 0.368
PBM binding z-score [3]: 0.358
PBM binding z-score [4]: 1.41
PBM binding z-score [5]: 0.637
PBM binding z-score [6]: 0.794
PBM binding z-score [7]: 0.786
PBM binding z-score [8]: 0.302

CGAACTAGGTCATTGACAGGACAGTGTATAGTAA
PBM binding z-score [1]: 2.93
PBM binding z-score [2]: 4.51
PBM binding z-score [3]: 4.13
PBM binding z-score [4]: 2.69
PBM binding z-score [5]: 2.38
PBM binding z-score [6]: 3.02
PBM binding z-score [7]: 0.913
PBM binding z-score [8]: 1.47

ATCTCTAGGTTACAAGTTCAGTGAAAGAGAGGAC
PBM binding z-score [1]: 2.77
PBM binding z-score [2]: 2.81
PBM binding z-score [3]: 2.37
PBM binding z-score [4]: 1.65
PBM binding z-score [5]: 1.76
PBM binding z-score [6]: 2.02
PBM binding z-score [7]: 1.48
PBM binding z-score [8]: 2.9

CGAACCAGGGCATGAGTTGATAGCAAATGCCGAT
PBM binding z-score [1]: 0.207
PBM binding z-score [2]: 0.644
PBM binding z-score [3]: 0.753
PBM binding z-score [4]: 0.293
PBM binding z-score [5]: 0.492
PBM binding z-score [6]: 0.518
PBM binding z-score [7]: -0.382
PBM binding z-score [8]: 0.429

TCTTGTTGGTCAAAGGTCACACACTCGAAATGCG
PBM binding z-score [1]: 5.33
PBM binding z-score [2]: 7.36
PBM binding z-score [3]: 6.57
PBM binding z-score [4]: 2.02
PBM binding z-score [5]: 8.27
PBM binding z-score [6]: 4.21
PBM binding z-score [7]: 2.56
PBM binding z-score [8]: 3.06

CGAACTAGGTCAGAACAGGACAGTGAAGGATGAT
PBM binding z-score [1]: 1.92
PBM binding z-score [2]: 2.45
PBM binding z-score [3]: 3.34
PBM binding z-score [4]: 0.418
PBM binding z-score [5]: 1.23
PBM binding z-score [6]: 3.41
PBM binding z-score [7]: 0.173
PBM binding z-score [8]: -0.0967

CCGAGTAGGTTGTGGGGCATTCAGGCAACGGTGA
PBM binding z-score [1]: 0.739
PBM binding z-score [2]: -0.398
PBM binding z-score [3]: -0.497
PBM binding z-score [4]: -0.201
PBM binding z-score [5]: -0.326
PBM binding z-score [6]: 0.119
PBM binding z-score [7]: 0.578
PBM binding z-score [8]: 0.435
